From PubChem BioAssay (NCATS)
Values without a mark were called inactive. Inconclusive results are not listed. Entries that show only a call come without a potency. Activity calls are given as the source filed them. Unless noted, calls follow the shape of the dose curve; as a rule, active = well fitted curve in the direction sought with a large enough effect; inconclusive = small, poorly fitted or top-dose-only effect, or another doubt; inactive = no such curve, though single readings can be large; an effect the other way counts as inactive or inconclusive.

Experiments:
[1] = AP1 Signaling Pathway (AID 357; active = well fitted curve in either direction with a large enough effect, not every such curve was filed as active); settings: ME-180 AP-1-bla reporter, EGF-induced, beta-lactamase ratio, 5 h; at 7.69 µM (top of the series) unless noted
In short: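 ME-180 cells with beta-lactamase reporter under AP-1 response element, stimulated with EC50 EGF; compounds tested in titration series, 5 h at 37 °C. CCF4 substrate added 2.5 h at room temperature; 460/530 nm emission ratio gave %activity and AC50.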

[2] = biological target: Cytochrome P450 1A2 (Homo sapiens) (UniProt P05177); assay: p450-cyp1a2 (AID 410; calls by dose curve; also: potency is read from the fitted curve at half-maximal effect)
In short: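 Luminescent readout of luciferin formed from Luciferin-ME by human CYP1A2; data normalized against complete inhibition by 57 uM furafylline. Enzyme 20nM, substrate 100uM at Km, 100mM KPO4 buffer, 60 min reaction at room temperature.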

[3] = Stat Signaling Pathway (AID 446; active = well fitted curve in either direction with a large enough effect, not every such curve was filed as active;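 also: ME-180 cervical cancer cells given 40 pM IL-6 alongside compound; SIE-controlled beta-lactamase reporter measured as 460/530 nm FRET emission ratio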)
In short: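 ME-180 SIE-bla cells; overnight plating; cpd + IL-6 40 pM, 5 h, 37 C; LiveBLAzer 2.5 h RT; 460/530 nm emission ratio. Normalized to 300 pM IL-6 and 125 nM JAK inhibitor controls.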

[4] = biological target: Mitogen-activated protein kinase 10 (Mus musculus) (UniProt Q61831); assay: JNK3 AlphaScreen Assay (AID 530; active = well fitted curve in either direction with a large enough effect, not every such curve was filed as active;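 also: kinase came from lysate of stimulated human HepG2 cells; signal reports phosphorylation of biotinylated GST-cJun 1-79 at Ser73 with 10 µM ATP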)
In short: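 Compound titrations were preincubated 15 minutes at room temperature with substrate, antibody and pre-activated JNK3-containing HepG2 lysate. Reactions were started with 10 uM ATP and stopped with EDTA-containing bead buffer for AlphaScreen detection.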

[5] = biological target: 3',5'-cyclic-AMP phosphodiesterase 4B (Homo sapiens) (UniProt Q07343); assay: qHTS Assay for Inhibitors of PDE-IV (AID 607; active = well fitted activation curve with a large enough effect in the main read-out, with a control signal flat, not every such curve was filed as active)
In short: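 ACTOne HEK293 cells carry a modified cAMP-gated CNG channel and express endogenous PDE4; plated 1000 cells/well, compounds up to 22.9 uM final. Membrane-potential dye fluorescence (ex 535/em 590) was read; parental cells received 10 uM forskolin + 100 uM RO 20-1724.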

[6] = biological target: Guanine nucleotide-binding protein G(i) subunit alpha-1 (Homo sapiens) (UniProt P63096); assay: qHTS Assay for Inhibitors of RGS12 GoLoco Motif Activity (Green Fluorophore) (AID 879);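 also: negative values mean loss of peptide binding seen as reduced polarization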
Chain of Guanine nucleotide-binding protein G(i) subunit alpha-1 (Homo sapiens) (P63096 whole entry, looked up): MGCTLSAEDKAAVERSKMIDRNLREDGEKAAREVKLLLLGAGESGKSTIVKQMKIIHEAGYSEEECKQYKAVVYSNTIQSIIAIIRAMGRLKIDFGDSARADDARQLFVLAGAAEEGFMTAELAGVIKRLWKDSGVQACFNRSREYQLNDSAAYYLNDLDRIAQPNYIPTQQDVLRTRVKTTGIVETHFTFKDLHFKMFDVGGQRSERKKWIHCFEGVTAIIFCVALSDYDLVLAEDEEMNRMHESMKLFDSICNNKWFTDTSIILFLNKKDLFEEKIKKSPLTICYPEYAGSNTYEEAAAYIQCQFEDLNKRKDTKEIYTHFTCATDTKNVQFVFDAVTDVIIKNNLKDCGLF
In short: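 Fluorescence polarization assay: 50 nM Gαi1 with 10 nM FITC-labeled RGS12 GoLoco peptide in 10 mM Tris pH 7.5, 150 mM NaCl, 0.1 mM GDP, 0.05% NP40, 10 min at room temperature with compound.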

[7] = biological target: Cytochrome P450 2C9 (Homo sapiens) (UniProt P11712); assay: qHTS Assay for Inhibitors and Substrates of Cytochrome P450 2C9 (AID 883); also: nearly all actives have a fitted effect of over 60% in size
In short: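 Luminescent read-out of deoxyluciferin hydroxylation, normalized to 57uM sulphaphenazole (AC100). Reaction: 10nM enzyme, 100uM Luciferin-H (equal to KM), 25mM KPO4, 10 min compound preincubation, then 60 min with NADPH regeneration, both at 37C.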

[8] = biological target: Cytochrome P450 3A4 (Homo sapiens) (UniProt P08684); assay: qHTS Assay for Activators of Cytochrome P450 3A4 (AID 885); also: nearly all actives have a fitted effect of over 65% in size
In short: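 20nM CYP3A4 + 25uM Luciferin-PPXE (=KM), 200mM KPO4; cpd 10 min RT; NADPH regen, 60 min RT; stop w/ detection buffer, 20 min; luminescence. Normalized to 57 uM ketoconazole.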

[9] = biological target: Cytochrome P450 2D6 (Homo sapiens) (UniProt P10635); assay: qHTS Assay for Inhibitors and Substrates of Cytochrome P450 2D6 (AID 891); also: potency is read from the fitted curve at half-maximal effect; nearly all actives have a fitted effect of over 60% in size
Chain of Cytochrome P450 2D6 (Homo sapiens) (P10635 whole entry, looked up): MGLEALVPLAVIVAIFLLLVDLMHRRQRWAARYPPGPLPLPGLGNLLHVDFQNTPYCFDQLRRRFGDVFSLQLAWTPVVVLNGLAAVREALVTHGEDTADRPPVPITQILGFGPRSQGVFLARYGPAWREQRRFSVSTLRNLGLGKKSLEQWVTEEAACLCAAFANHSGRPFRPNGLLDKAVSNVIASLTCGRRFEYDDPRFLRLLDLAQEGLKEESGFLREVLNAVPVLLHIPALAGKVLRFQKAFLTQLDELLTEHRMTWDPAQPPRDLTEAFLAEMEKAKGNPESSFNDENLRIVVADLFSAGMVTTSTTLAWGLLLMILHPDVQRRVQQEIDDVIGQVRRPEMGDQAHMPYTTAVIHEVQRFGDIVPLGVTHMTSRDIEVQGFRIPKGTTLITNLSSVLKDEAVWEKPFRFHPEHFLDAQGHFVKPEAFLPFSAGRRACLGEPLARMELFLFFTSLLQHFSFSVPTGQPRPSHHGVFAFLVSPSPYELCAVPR
In short: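 Human CYP2D6 (5 nM) with 30 uM Luciferin-ME EGE (at Km) in 100 mM KPO4, compound preincubated 10 min, then NADPH regeneration system for 60 min at room temperature. Luciferin read by luminescence; normalized to 1.43 uM quinidine.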

[10] = qHTS Assay for Identification of Small Molecule Agonists for Hypoxia Response Element Signaling Pathway (AID 914; active = well fitted activation curve with a large enough effect in the signal ratio, with a control signal flat, not every such curve was filed as active; the % refers to the signal ratio); settings: ME-180 (cervical carcinoma) HRE-bla reporter, beta-lactamase ratio, CoCl2, 17 h; activation: hits give high values
In short: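 AC50 values come from titration-series %Activity, taken as the 460/530nm ratio of CCF4 fluorescence (excitation 405nm). CellSensor HRE-bla ME-180 cells were treated 17 hours at 37 C with compound plus an EC50 level of CoCl2.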

[11] = qHTS Assay for Identification of Small Molecule Agonists for Thrombopoietin (TPO) Signaling Pathway (AID 917)
In short: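 IL-3-dependent murine pro-B Ba/F3 cells, stably transfected with human TPO receptor and GpIIb-promoter luciferase, are incubated 24 hrs at 37 C with test compound and 26 pM TPO; luciferase signal is read after 10 min at room temperature.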

[12] = biological target: Muscarinic acetylcholine receptor M1 (Rattus norvegicus) (UniProt P08482); assay: qHTS Assay for Antagonists of Acetylcholine Muscarinic M1 Receptor: Kinetic Measurement of Intracellular Calcium Response (AID 943); also: potency is read from the fitted curve at half-maximal effect; nearly all actives have a fitted effect of over 75% in size
Chain of Muscarinic acetylcholine receptor M1 (Rattus norvegicus) (P08482 whole entry, looked up): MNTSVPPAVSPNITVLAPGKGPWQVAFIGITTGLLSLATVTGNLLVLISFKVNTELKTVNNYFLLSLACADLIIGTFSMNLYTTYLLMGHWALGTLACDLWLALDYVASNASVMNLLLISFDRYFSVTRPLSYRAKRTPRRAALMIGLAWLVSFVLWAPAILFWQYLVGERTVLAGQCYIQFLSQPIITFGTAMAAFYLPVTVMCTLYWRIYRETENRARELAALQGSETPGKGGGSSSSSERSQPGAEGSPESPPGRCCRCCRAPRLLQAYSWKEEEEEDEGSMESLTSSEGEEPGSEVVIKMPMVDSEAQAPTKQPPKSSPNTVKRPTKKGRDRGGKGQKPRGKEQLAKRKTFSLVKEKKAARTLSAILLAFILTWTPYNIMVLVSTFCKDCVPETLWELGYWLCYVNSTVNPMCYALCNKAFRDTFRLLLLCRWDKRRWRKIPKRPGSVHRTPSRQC
In short: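 Rat M1-CHO cells, 2000/well, overnight → Fluo-4 no-wash dye with probenecid, 1 h 37C → compound 10 min, room temp → basal read 6 s → carbachol EC80 (100 nM) → 4 min kinetic read; peak/basal.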

[13] = biological target: Pyruvate kinase (Leishmania mexicana) (UniProt Q27686); assay: qHTS Validation Assay for Inhibitors of Leishmania Mexicana Pyruvate Kinase (AID 945)
Chain of Pyruvate kinase (Leishmania mexicana) (Q27686 2-499 E452W): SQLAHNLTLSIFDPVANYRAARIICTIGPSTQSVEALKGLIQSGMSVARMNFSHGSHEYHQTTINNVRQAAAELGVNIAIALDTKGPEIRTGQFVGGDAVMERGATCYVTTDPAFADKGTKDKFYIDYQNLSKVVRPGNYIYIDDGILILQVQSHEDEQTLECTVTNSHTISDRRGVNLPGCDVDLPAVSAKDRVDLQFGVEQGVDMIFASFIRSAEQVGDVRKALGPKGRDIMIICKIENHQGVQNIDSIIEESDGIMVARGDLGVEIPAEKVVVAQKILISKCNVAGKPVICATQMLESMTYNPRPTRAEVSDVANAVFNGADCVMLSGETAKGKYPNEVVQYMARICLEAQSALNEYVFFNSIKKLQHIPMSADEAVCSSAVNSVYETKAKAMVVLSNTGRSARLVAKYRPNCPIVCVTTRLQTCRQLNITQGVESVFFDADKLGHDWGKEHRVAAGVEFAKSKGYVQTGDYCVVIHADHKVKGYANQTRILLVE
In short: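 Purified LmPYK (E451W mutant, 0.2 nM) was incubated 1 h at room temperature with 0.5 mM PEP and 0.1 mM ADP in 50 mM imidazole pH 7.2, 50 mM KCl, 7 mM MgCl2; ATP formed was read by PKLight luminescence, normalized to DMSO wells.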

[14] = biological target: Pyruvate kinase PKM (Homo sapiens) (UniProt P14618); assay: qHTS Assay for Activators of Human Muscle Pyruvate Kinase (AID 954; active = well fitted curve in the direction sought with a large enough effect, not every such curve was filed as active)
Chain of Pyruvate kinase PKM (Homo sapiens) (P14618 whole entry, looked up): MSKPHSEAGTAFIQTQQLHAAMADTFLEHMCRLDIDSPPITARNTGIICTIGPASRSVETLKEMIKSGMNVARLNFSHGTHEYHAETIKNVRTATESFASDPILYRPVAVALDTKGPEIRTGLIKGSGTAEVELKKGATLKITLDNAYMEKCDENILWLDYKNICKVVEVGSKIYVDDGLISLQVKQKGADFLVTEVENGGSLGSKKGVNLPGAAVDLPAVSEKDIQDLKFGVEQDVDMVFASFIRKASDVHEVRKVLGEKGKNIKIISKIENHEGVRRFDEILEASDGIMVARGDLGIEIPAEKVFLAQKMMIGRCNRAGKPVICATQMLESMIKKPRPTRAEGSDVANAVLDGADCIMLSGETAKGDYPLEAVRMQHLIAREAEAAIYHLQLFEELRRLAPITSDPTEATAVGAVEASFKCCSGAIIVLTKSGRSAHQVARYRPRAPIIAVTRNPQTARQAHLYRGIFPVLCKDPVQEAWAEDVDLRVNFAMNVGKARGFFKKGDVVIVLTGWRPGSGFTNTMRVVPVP
In short: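 Luminescence from a luciferase ATP-detection/stop reagent reported PKM2 activity. Reactions contained 0.1 nM purified human enzyme, 0.5 mM PEP, 0.1 mM ADP and 7 mM MgCl2 at pH 7.2, run 1 h at RT.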

[15] = biological target: Alpha-galactosidase A (Homo sapiens) (UniProt P06280); assay: Counterscreen for Glucocerebrosidase Inhibitors: qHTS Assay for Human alpha-Galactosidase at pH 4.5 (AID 992)
In short: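 Enzyme at 2 nM final was combined with compound (0.7 nM to 77 uM) and 80 uM 4-methylumbelliferyl alpha-D-galactopyranoside in 50 mM citric acid, 0.005% Tween-20, pH 4.5. After 20 min at room temperature, fluorescence was read (Ex 365/Em 440 nm); AC50 came from Hill fits.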

[16] = biological target: alpha-glucosidase (Oryza sativa, rice) (UniProt Q653V4); assay: Counterscreen for Glucocerebrosidase Inhibitors: qHTS Assay for Rice alpha-Glucosidase at pH 5.0 (AID 997)
In short: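 Rice alpha-glucosidase (4 nM final) with 400 uM 4-methylumbelliferyl-alpha-D-glucopyranoside in citrate buffer pH 5.0, 20 min at room temperature, stopped at pH 10; fluorescence 365/440 nm, compounds 0.7 nM–77 uM, AC50 from Hill fits.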

[17] = Counterscreen for APE1 Inhibitors: Fluorescent Dye Displacement Validation Assay (AID 1707)
In short: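 Thiazole Orange displacement from dsDNA: 250 nM ThO with 50 nM TAMRA-labelled abasic-site (tetrahydrofuran) duplex in 50 mM Tris-HCl pH7.5, 50mM NaCl, 2 mM MgCl2, 0.01% Tween-20. Loss of endpoint fluorescence (ex 480 nm, em 540 nm) flags DNA binders.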

[18] = qHTS for differential inhibitors of proliferation of Plasmodium falciparum line 7G8 (AID 1815);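 also: potency is read from the fitted curve at half-maximal effect; parasite growth measured after three days of incubation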
[19] = qHTS for differential inhibitors of proliferation of Plasmodium falciparum line GB4 (AID 1816); settings: Potency: Plasmodium falciparum GB4 proliferation inhibition;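 also: potency is read from the fitted curve at half-maximal effect; parasite growth measured after 72 h incubation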
[20] = qHTS for differential inhibitors of proliferation of Plasmodium falciparum line 3D7 (AID 1876); also: potency is read from the fitted curve at half-maximal effect
[21] = qHTS for differential inhibitors of proliferation of Plasmodium falciparum line W2 (AID 1883); settings: Potency: Plasmodium falciparum W2 proliferation inhibition;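 also: potency is read from the fitted curve at half-maximal effect; parasites grown with compound for 72 h before lysis and staining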
[22] = biological target: Ferritin light chain (Equus caballus) (UniProt P02791); assay: qHTS Validation Assay for Identification of Novel General Anesthetics (AID 2323)
Chain of Ferritin light chain (Equus caballus) (P02791 2-175 limits assumed): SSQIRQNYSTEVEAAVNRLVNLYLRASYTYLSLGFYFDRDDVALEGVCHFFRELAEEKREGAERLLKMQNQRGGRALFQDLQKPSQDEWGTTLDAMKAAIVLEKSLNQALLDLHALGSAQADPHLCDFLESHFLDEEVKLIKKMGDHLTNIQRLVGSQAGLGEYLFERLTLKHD
In short: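 Normalized fluorescence response, scaled between free 1-AMA and 1-AMA/apoferritin complex, fitted to a four-parameter Hill equation for concentration-effect values. Binding mix: 10 uM horse-spleen apoferritin, 50% saturated 1-AMA in PBS; read 380/535 nm after 10 min.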

[23] = biological target: ATP-dependent DNA helicase Q1 (Homo sapiens) (UniProt P46063); assay: qHTS Validation Assay for Inhibitors of RecQ-Like Dna Helicase 1 (RECQ1) (AID 2353)
In short: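 50 nM RECQ1T1 preincubated 15 min with compound in Tris pH 8.0 buffer with MgCl2, DTT, Tween-20 and 2.5 ug/ml poly(dI-dC); started with 200 nM TAMRA/BHQ-2 forked duplex and 2 mM ATP. Unwinding read as fluorescence (525/598 nm), two reads 2 h apart.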

[24] = biological target: RecQ-like DNA helicase BLM (Homo sapiens) (UniProt P54132); assay: qHTS Validation Assay for Inhibitors of Bloom's syndrome helicase (BLM) (AID 2364)
In short: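 Forked 20-bp duplex substrate (200 nM, TAMRA/BHQ-2) plus 2 mM ATP added after 15 min compound preincubation with 50 nM enzyme, pH 8.0, poly(dI-dC) 2.5 ug/ml. Strand separation followed by fluorescence (525/598 nm) over 2 h, normalized to enzyme-free and DMSO controls.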

[25] = Validation screen for small molecules that induce DNA re-replication in MCF 10A normal breast cells (AID 463097); also: nearly all actives have a fitted effect of over 60% in size
In short: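 Following 48 hr compound incubation (37 C, 5% CO2), MCF 10A cells receive Hoechst for 40 min at 37 C. Nuclei are then scanned (excitation 405 nm, emission 500-530 nm) for total fluorescence intensity.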

[26] = Quantitative high throughput screen for delayed death inhibitors of the malarial parasite plastid, 48 hour incubation (AID 488752); also: nearly all actives have a fitted effect of over 65% in size
In short: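 Readout is firefly luciferase luminescence from a reporter integrated into the parasite genome, with lower signal taken as inhibited growth. Infected red cells (0.1% parasitemia, 2% hematocrit final) are cultured with compound for one 48 h cycle at 37 C.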

[27] = biological target: M-phase phosphoprotein 8 (Homo sapiens) (UniProt Q99549); assay: qHTS Validation Assay for Inhibitors for MPP8 Chromodomain Interactions with Methylated Histone Tails (AID 488949);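 also: 50 nM MPP8 with 50 nM peptide preformed then compounds added for 30 min; AlphaScreen signal from MPP8 chromodomain bound to biotinylated H3K9me3 peptide; top concentration of the series differs between compounds; nearly all actives have a fitted effect of over 55% in size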
Chain of M-phase phosphoprotein 8 (Homo sapiens) (Q99549 whole entry, looked up): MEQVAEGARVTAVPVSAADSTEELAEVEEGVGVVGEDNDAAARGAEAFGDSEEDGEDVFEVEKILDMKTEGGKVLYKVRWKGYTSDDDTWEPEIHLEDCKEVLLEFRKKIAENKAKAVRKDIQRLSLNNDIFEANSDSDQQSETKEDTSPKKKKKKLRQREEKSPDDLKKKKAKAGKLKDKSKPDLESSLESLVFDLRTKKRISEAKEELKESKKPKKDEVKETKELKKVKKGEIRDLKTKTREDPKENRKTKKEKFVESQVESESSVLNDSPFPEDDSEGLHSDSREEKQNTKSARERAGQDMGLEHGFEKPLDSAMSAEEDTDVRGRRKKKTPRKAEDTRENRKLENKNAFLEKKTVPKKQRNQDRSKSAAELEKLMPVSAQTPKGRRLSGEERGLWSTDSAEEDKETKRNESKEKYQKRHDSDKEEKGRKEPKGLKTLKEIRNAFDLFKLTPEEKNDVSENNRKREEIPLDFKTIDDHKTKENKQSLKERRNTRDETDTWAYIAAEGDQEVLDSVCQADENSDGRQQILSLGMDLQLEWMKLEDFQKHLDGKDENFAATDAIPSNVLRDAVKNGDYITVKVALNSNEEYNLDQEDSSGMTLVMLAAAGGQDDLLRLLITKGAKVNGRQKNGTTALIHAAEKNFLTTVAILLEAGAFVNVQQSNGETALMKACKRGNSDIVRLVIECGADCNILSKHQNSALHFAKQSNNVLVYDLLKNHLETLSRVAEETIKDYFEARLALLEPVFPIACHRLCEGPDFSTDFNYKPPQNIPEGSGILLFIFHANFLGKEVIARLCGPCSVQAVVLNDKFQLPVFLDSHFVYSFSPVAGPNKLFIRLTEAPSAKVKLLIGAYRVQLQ
In short: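 Chemiluminescent proximity assay: histidine-tag capture via nickel acceptor beads, biotin peptide via streptavidin donor beads. Protein and peptide each at 50 nM, pH 7.4, with 30 min incubations at room temperature for complex formation, compound exposure and bead binding.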

[28] = biological target: Transient receptor potential cation channel subfamily V member 1 (Homo sapiens) (UniProt Q8NER1); assay: HTS Assay for Compounds that Act as Enhancers of the Vanilloid Receptor 1 (AID 488979)
In short: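 Calcium influx kinetics via Fluo-8 (480/520 nm) in TRPV1-expressing cells, 2000/well cultured overnight at 35.5C. Compound-alone read 3 min (agonist phase), followed by EC20 capsaicin challenge for 2 min (enhancer phase).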

[29] = biological target: Thyrotropin receptor (Homo sapiens) (UniProt P16473); assay: qHTS Assay for Antagonists of the Thyroid Stimulating Hormone Receptor (AID 488980)
Chain of Thyrotropin receptor (Homo sapiens) (P16473 whole entry, looked up): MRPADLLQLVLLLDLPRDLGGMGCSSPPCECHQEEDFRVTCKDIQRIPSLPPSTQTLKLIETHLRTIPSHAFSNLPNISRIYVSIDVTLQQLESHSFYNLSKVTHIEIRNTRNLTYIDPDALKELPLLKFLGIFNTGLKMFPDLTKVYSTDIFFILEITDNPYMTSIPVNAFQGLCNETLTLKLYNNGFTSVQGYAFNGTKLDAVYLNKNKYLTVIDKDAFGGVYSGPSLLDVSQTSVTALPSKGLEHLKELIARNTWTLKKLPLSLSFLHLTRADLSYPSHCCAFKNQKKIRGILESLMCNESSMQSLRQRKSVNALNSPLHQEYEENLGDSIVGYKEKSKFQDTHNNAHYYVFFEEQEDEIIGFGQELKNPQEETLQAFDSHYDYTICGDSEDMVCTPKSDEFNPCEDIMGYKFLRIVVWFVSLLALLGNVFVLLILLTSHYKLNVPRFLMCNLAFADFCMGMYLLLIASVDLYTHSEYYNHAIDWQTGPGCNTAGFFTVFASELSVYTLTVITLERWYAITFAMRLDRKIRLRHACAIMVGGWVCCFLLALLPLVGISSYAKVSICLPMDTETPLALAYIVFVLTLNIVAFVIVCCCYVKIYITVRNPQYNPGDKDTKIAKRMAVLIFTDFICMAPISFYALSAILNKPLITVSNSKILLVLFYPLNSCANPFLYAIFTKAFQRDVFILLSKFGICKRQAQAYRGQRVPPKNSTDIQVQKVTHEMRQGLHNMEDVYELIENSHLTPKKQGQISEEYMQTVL
In short: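 Inhibition of TSH-stimulated cAMP accumulation was quantified by homogeneous time-resolved FRET in TSHR-transfected HEK293 cells. Agonist: TSH, 4 nM final (EC80).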

[30] = biological target: Thyrotropin-releasing hormone receptor (Homo sapiens) (UniProt P34981); assay: qHTS for Small Molecule Agonists and Allosteric Enhancers of Human TRH Receptor: Validation Screen for Agonists (AID 493127;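 active = calcium activation more than 3 SD above the typical response in the agonist read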;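 also: intracellular calcium rise by fluo-8 fluorescence before TRH EC20 addition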); settings: TRH receptor agonist cell assay; at 2 µM; hits give high values
Chain of Thyrotropin-releasing hormone receptor (Homo sapiens) (P34981 whole entry, looked up): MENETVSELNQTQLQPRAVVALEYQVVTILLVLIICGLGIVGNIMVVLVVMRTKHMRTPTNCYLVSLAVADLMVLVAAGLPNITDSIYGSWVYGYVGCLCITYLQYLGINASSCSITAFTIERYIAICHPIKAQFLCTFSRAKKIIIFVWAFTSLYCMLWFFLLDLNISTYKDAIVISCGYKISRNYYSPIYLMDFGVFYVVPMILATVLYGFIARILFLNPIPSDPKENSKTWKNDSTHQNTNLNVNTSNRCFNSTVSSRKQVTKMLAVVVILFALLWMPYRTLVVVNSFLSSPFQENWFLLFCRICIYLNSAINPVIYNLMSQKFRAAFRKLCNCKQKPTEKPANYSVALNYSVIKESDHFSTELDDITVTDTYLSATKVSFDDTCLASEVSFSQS
In short: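 Cells 2000/well, 10% FCS, 18 h 33.5C/5% CO2 → fluo-8 Ca dye, RT 30 min–1.5 h → FDSS baseline 10 × 1 s → compound added → 230 cycles (1 s/cycle) agonist mode. TRH controls.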

[31] = biological target: Galactokinase (Homo sapiens) (UniProt P51570); assay: qHTS Validation Assay for Inhibitors of Human Galactokinase (GALK) (AID 493189)
Chain of Galactokinase (Homo sapiens) (P51570 whole entry, looked up): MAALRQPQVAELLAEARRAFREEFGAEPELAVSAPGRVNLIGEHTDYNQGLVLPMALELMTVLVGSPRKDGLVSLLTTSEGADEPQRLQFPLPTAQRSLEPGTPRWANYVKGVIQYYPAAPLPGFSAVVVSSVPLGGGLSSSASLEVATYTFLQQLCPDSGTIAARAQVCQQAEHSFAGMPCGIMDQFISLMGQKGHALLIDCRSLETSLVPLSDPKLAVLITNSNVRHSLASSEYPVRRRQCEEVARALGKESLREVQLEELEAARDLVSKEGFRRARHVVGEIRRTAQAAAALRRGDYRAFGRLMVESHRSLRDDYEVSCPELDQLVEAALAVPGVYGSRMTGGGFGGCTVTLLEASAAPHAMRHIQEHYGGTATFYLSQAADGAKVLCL
In short: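 Enzyme activity is inferred from ATP consumption: human GALK phosphorylates galactose (100 uM) using 35 uM ATP for 1 h at room temperature, and luciferase-based Kinase-Glo Plus reports unconsumed ATP.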

[32] = Validation screen for small molecules that induce DNA re-replication in SW480 colon adenocarcinoma cells (AID 504364)
In short: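 250 cells/well; compound pinned in; 48 hr, 37 C, 5% CO2; Hoechst added, 40 min; nuclear fluorescence imaged, 405 ex / 500-530 em; re-replication scored as increase in high-intensity nuclei.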

[33] = biological target: Voltage-gated inwardly rectifying potassium channel KCNH2 (Homo sapiens) (UniProt Q12809); assay: qHTS Assay for Small Molecule Inhibitors of the Human hERG Channel Activity (AID 588834);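 also: potency is read from the fitted curve at half-maximal effect; lower thallium flux fluorescence means stronger hERG block; nearly all actives have a fitted effect of over 50% in size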
In short: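 Blockade is seen as reduced FluxOR thallium-flux fluorescence in U2OS cells expressing hERG from a BacMam construct, in Opti-MEM with 2% FCS. Concentration-response data fitted to the Hill equation for AC50.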

CCCCN1CCC(COC(=O)c2cc(Cl)c(N)c3c2OCCO3)CC1
activity change, negative = inhibition [1]: -2.87% [at 38 µM] | Potency [2]: 12.6 µM (active) | outcome [3]: inactive | Potency [4]: inactive | Potency [5]: inactive | Potency [6]: inactive | Potency [7]: inactive | outcome [8]: inactive | Potency [9]: 1.26 µM (active) | activation [10]: 7.22% | outcome [11]: inactive | Potency [12]: 5.62 µM (active) | outcome [13]: inactive | outcome [14]: inactive | outcome [15]: inactive | outcome [16]: inactive | outcome [17]: inactive | Potency [18]: 10 µM (active) | Potency [19]: 12.6 µM (active) | Potency [20]: 8.91 µM (active) | Potency [21]: 7.08 µM (active) | outcome [22]: inactive | outcome [23]: inactive | Potency [24]: inactive | Potency [25]: inactive | Potency [26]: inactive | Potency [27]: inactive | outcome [28]: inactive | outcome [29]: inactive | activation [30]: 1.19% | outcome [31]: inactive | Potency [32]: inactive | Potency [33]: 2.24 µM (active)
